From PubChem BioAssay (EPA / NIEHS)
Several values for one entry are separate records, joined by “and”; a condition that tells them apart may be missing. Identical values can stand only once. A structure can be active in one record and inactive in another. Activity calls are given as the source filed them. How the source made its calls: active means hit-call score of the fitted dose curve at least 0.9, where 1 is the maximum; inactive means score below 0.9.

Read-out: Pselectin, SELP (gene 6403)
Assay: BSK_4H_Pselectin: BioMAP Diversity Plus: 4H Assay for Pselectin Biomarker Activity (AID 2283026)
Settings: primary human endothelial cells (HUVEC); actives raise or lower the signal
Method in brief: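 Bidirectional fits against DMSO gave the endpoint. Cells: primary human umbilical vein endothelium, chemical-treated for 24 h before ELISA detection of P-selectin.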

SMILES | outcome | AC50
OCCOc1ccccc1 | inactive | –
Cc1cc(C)nc(NC(=O)NS(=O)(=O)c2ccccc2C(=O)OC2COC2)n1 | inactive | –
COP(=S)(OC)Oc1ccc(SC)c(C)c1 | inactive | –
C#CCN1C(=O)COc2cc(F)c(N3C(=O)C4=C(CCCC4)C3=O)cc21 | inactive | –
O=C(O)CCCOc1ccc(Cl)cc1Cl | inactive | –
N#Cc1c(Cl)c(Cl)c(Cl)c(C#N)c1Cl | – | 0.911 µM (active)
CCS(=O)(=O)c1cccnc1S(=O)(=O)NC(=O)Nc1nc(OC)cc(OC)n1 | inactive | –
CC[C@H](C)[C@H]1O[C@]2(C=C[C@@H]1C)C[C@@H]1C[C@@H](C/C=C(\C)[C@@H](O[C@H]3C[C@H](OC)[C@@H](O[C@H]4C[C@H](OC)[C@@H](O)[C@H](C)O4)[C@H](C)O3)[C@@H](C)/C=C/C=C3\CO[C@@H]4[C@H](O)C(C)=C[C@@H](C(=O)O1)[C@]34O)O2 (tested in a mixture with another compound) | – | 5.3 µM (active)
CCC(C)Nc1c([N+](=O)[O-])cc(C(C)(C)C)cc1[N+](=O)[O-] (stereo not drawn) | – | 20 µM (active)
CNC(=O)CSP(=S)(OC)OC | inactive | –
O=S1OCC2C(CO1)C1(Cl)C(Cl)=C(Cl)C2(Cl)C1(Cl)Cl (stereo not drawn) | – | 27.3 µM (active)
O=[N+]([O-])/N=C1\NCCN1Cc1ccc(Cl)nc1 | inactive | –
COC(=O)c1ccccc1S(=O)(=O)NC(=O)Nc1nc(C)nc(OC)n1 | inactive | –
CCOCN(C(=O)CCl)c1c(C)cccc1CC | – | 11.4 µM (active)
CCN(CC)C(=O)SCc1ccc(Cl)cc1 | inactive | –
[2H]C1([2H])[n+]2ccccc2-c2cccc[n+]2C1([2H])[2H] | inactive | –
O=S(=O)(O)C(F)(F)C(F)(F)C(F)(F)C(F)(F)C(F)(F)C(F)(F)C(F)(F)C(F)(F)F | inactive | 12.2 µM (active) and 3.81 µM (active)
CNC(=O)/C=C(\C)OP(=O)(OC)OC | inactive | –
CC1(C)C(C=C(Cl)Cl)C1C(=O)OC(C#N)c1ccc(F)c(Oc2ccccc2)c1 (stereo not drawn) | inactive | –
CC(C)(C)C(O)C(Oc1ccc(Cl)cc1)n1cncn1 (stereo not drawn) | inactive | –
O=C1c2ccccc2C(=O)N1SC(Cl)(Cl)Cl | inactive | –
O=C(O)C(F)(F)C(F)(F)C(F)(F)C(F)(F)C(F)(F)C(F)(F)C(F)(F)F | inactive | –
CC(C)OC(=O)Nc1cccc(Cl)c1 | inactive | –
Oc1cc(Cl)ccc1Oc1ccc(Cl)cc1Cl | – | 12.3 µM (active) [middle of 4 runs]
Clc1ccccc1-c1nnc(-c2ccccc2Cl)nn1 | inactive | –
COP(=S)(OC)Oc1ccc([N+](=O)[O-])cc1 | inactive | –

Read-out: not listed separately
Assay: BSK_4H_SRB: Viability Assessment in the BioMAP Diversity Plus: 4H Assay (AID 2283027);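 further: cells exposed to compound for 24 h before staining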;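 on AC50: curves fitted both ways versus DMSO so AC50 may be loss or gain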
Settings: primary human endothelial cells (HUVEC)
Method in brief: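 HUVEC, 24 h post-dose; 10% TCA fix, 0.1% SRB stain, A560 nm. Total protein = overt cytotoxicity, parallel to biomarker read. Bidirectional fit vs DMSO baseline.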

SMILES | outcome | AC50
OCCOc1ccccc1 | inactive | –
COP(=S)(OC)Oc1ccc(SC)c(C)c1 | – | 5.31 µM (active)
N#Cc1c(Cl)c(Cl)c(Cl)c(C#N)c1Cl | – | 1.96 µM (active)
CCS(=O)(=O)c1cccnc1S(=O)(=O)NC(=O)Nc1nc(OC)cc(OC)n1 | inactive | –
CNC(=O)CSP(=S)(OC)OC | inactive | –
O=S1OCC2C(CO1)C1(Cl)C(Cl)=C(Cl)C2(Cl)C1(Cl)Cl (stereo not drawn) | – | 27.7 µM (active)
CCOCN(C(=O)CCl)c1c(C)cccc1CC | inactive | –
CCN(CC)C(=O)SCc1ccc(Cl)cc1 | inactive | –
O=C1c2ccccc2C(=O)N1SC(Cl)(Cl)Cl | inactive | –

Read-out: not listed separately
Assay: BSK_BE3C_SRB: Viability Assessment in the BioMAP Diversity Plus: BE3C Assay (AID 2283028);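 further: measured 24 h after chemical dosing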;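 on AC50: fitted both ways so AC50 may mark signal gain or loss versus DMSO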
Settings: primary human bronchial epithelial cells
Method in brief: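 Cells (human bronchial epithelial, primary) are treated with chemicals, and after 24 h the parallel cultures are fixed in 10% TCA. These are then stained with 0.1% SRB and read at 560 nm. Gain or loss of signal is fitted relative to DMSO.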

SMILES | outcome | AC50
OCCOc1ccccc1 | inactive | –
Cc1cc(C)nc(NC(=O)NS(=O)(=O)c2ccccc2C(=O)OC2COC2)n1 | inactive | –
COP(=S)(OC)Oc1ccc(SC)c(C)c1 | – | 23.2 µM (active)
C#CCN1C(=O)COc2cc(F)c(N3C(=O)C4=C(CCCC4)C3=O)cc21 | inactive | –
O=C(O)CCCOc1ccc(Cl)cc1Cl | inactive | –
N#Cc1c(Cl)c(Cl)c(Cl)c(C#N)c1Cl | – | 1.72 µM (active)
CCS(=O)(=O)c1cccnc1S(=O)(=O)NC(=O)Nc1nc(OC)cc(OC)n1 | inactive | –
CC[C@H](C)[C@H]1O[C@]2(C=C[C@@H]1C)C[C@@H]1C[C@@H](C/C=C(\C)[C@@H](O[C@H]3C[C@H](OC)[C@@H](O[C@H]4C[C@H](OC)[C@@H](O)[C@H](C)O4)[C@H](C)O3)[C@@H](C)/C=C/C=C3\CO[C@@H]4[C@H](O)C(C)=C[C@@H](C(=O)O1)[C@]34O)O2 (tested in a mixture with another compound) | – | 4.65 µM (active)
CCC(C)Nc1c([N+](=O)[O-])cc(C(C)(C)C)cc1[N+](=O)[O-] (stereo not drawn) | – | 14.7 µM (active)
CNC(=O)CSP(=S)(OC)OC | inactive | –
O=S1OCC2C(CO1)C1(Cl)C(Cl)=C(Cl)C2(Cl)C1(Cl)Cl (stereo not drawn) | – | 20.9 µM (active)
O=[N+]([O-])/N=C1\NCCN1Cc1ccc(Cl)nc1 | inactive | –
COC(=O)c1ccccc1S(=O)(=O)NC(=O)Nc1nc(C)nc(OC)n1 | inactive | –
CCOCN(C(=O)CCl)c1c(C)cccc1CC | – | 20 µM (active)
CCN(CC)C(=O)SCc1ccc(Cl)cc1 | inactive | –
[2H]C1([2H])[n+]2ccccc2-c2cccc[n+]2C1([2H])[2H] | – | 13.3 µM (active)
O=S(=O)(O)C(F)(F)C(F)(F)C(F)(F)C(F)(F)C(F)(F)C(F)(F)C(F)(F)C(F)(F)F | inactive | 19.8 µM (active) [middle of 7 runs]
CNC(=O)/C=C(\C)OP(=O)(OC)OC | inactive | –
CC1(C)C(C=C(Cl)Cl)C1C(=O)OC(C#N)c1ccc(F)c(Oc2ccccc2)c1 (stereo not drawn) | inactive | –
CC(C)(C)C(O)C(Oc1ccc(Cl)cc1)n1cncn1 (stereo not drawn) | inactive | –
O=C1c2ccccc2C(=O)N1SC(Cl)(Cl)Cl | – | 31.8 µM (active)
O=C(O)C(F)(F)C(F)(F)C(F)(F)C(F)(F)C(F)(F)C(F)(F)C(F)(F)F | inactive | –
CC(C)OC(=O)Nc1cccc(Cl)c1 | inactive | –
Oc1cc(Cl)ccc1Oc1ccc(Cl)cc1Cl | – | 31.4 µM (active) [middle of 4 runs]
Clc1ccccc1-c1nnc(-c2ccccc2Cl)nn1 | inactive | –
COP(=S)(OC)Oc1ccc([N+](=O)[O-])cc1 | inactive | –
